# Assay outcomes: PubChem BioAssay, National Center for Advancing Translational Sciences (NCATS)
# p53ts 39C tox: p53ts cell cytotoxicity, nonpermissive temperature; H1299-p53A138V viability at 39C, ATP luminescence, 24 h; Potency, µM (highest dose often 46.1 µM), without a hit: at the top dose activity change, negative = cell killing, actives largely listed as cytotoxic; 130,000 tested, 1.5% active; note: nearly all actives have a fitted effect of over 55% in size
# p53ts 32C tox: kills p53ts cells at the permissive temperature. H1299-p53A138V at 32C, ATP luminescence viability, 24 h. Potency, µM (titrated, usually from 46.1 µM), for inactives: at the top dose activity change, negative = cytotoxicity, hits mostly cytotoxic. 130,000 tested, 0.93% active. AID 924;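 note: 0% = DMSO and -100% = full killing by reference compound; nearly all actives have a fitted effect of over 55% in size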
#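 Viability by ATPlite luminescence after 24 h compound treatment (up to 46 uM) at the permissive 32C. Cells are H1299 carrying p53 A138V. Scale runs from DMSO basal to 100 uM tamoxifen as full kill; AC50 from Hill fits.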
# Luciferase inh: firefly luciferase inhibition | purified firefly luciferase, luminescence, 8 min | Potency, µM (titrated, usually from 57.1 µM), for the others: at the top dose activity change, negative = inhibition, usual class: inhibitors | 72,000 tested, 2.2% active; note: nearly all actives have a fitted effect of over 40% in size
#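 Here, luciferase activity is measured as luminescence following an 8 min room-temperature reaction at 10 uM ATP, pH 7.2. Every library sample is titrated.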
# Starred values were filed as active, the others as inactive; ? = inconclusive; / = not tested or not shown; [ ] = another dose, or the depositor's remark. Compounds with a hit are over-represented: about 2.5% of the library has one in this group of screens. Calls come from the whole dose curve; as a rule, active = well fitted curve in the direction sought with a large enough effect; inconclusive = small, poorly fitted or top-dose-only effect, or another doubt; inactive = no such curve, though single readings can be large; an effect the other way counts as inactive or inconclusive. Unless noted, % is set by controls: 0 for no effect and ±100 for the full control effect; potency is the fitted concentration of half-maximal effect.
SMILES,p53ts 39C tox,p53ts 32C tox,Luciferase inh
Cc1c(N=Cc2c(O)n(Cc3ccco3)c(=O)c3ccccc23)c(=O)n(-c2ccccc2)n1C,17%,8%,4%
Oc1cccc(C(Nc2ccccn2)c2ccc3cccnc3c2O)c1Cl (stereo not drawn),7.9µM*,2%,/
COc1ccc(-c2cccc(NS(=O)(=O)c3cc(C)c(Cl)cc3C)c2)nn1,-16%,37%,/
CN1C[C@@H](C(=O)N[C@]2(C)O[C@]3(O)[C@H]4CCCN4C(=O)[C@H](Cc4ccccc4)N3C2=O)C[C@H]2c3cccc4[nH]cc(c34)C[C@@H]21,6%,10%,2%
COc1ccc2nc(NC(=O)CN3CCN(C)CC3)sc2c1,-9%,-9%,-7%
O=C1C(Cl)=C(NCCN2CCOCC2)C(=O)c2ncccc21,5µM*,3.2µM*,/
